S1P4 antag = blocks the human S1P4 receptor; S1P4-expressing cells, antagonist mode, reporter read-out; inhibition, % at 4.98 µM; hit rate 0.26% among 220,000; AID 1510; in the data active = inhibition above about 29%;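 also: 0% = wells stimulated with agonist and 100% = vehicle wells without agonist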
Target sequence (O95977 whole entry, looked up): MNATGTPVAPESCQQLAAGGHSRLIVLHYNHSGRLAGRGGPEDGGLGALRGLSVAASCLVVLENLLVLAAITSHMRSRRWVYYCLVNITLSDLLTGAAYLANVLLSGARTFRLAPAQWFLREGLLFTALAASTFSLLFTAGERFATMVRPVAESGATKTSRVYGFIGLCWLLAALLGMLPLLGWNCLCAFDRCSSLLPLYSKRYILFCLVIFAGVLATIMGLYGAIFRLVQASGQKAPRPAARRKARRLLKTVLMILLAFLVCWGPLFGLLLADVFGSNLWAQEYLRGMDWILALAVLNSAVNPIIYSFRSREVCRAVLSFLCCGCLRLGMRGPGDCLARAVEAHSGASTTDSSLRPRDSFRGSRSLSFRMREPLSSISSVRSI
DTT redox prof = compounds producing H2O2 with reducing agent – biochemical, NIH compound library profiling, artefact control for MLSCN library redox annotation, primary screen; activation, % at 10 µM; DTT-dependent redox cycling H2O2, phenol red/HRP absorbance; 100% = 100 µM peroxide control, 0% = buffer; AID 878; hit rate 0.03% among 200,000;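 active = activation of at least 50% relative to the plate's high and low controls in the primary single-dose screen; inactive = activation below 50%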;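 also: compound incubated with DTT at 0.8 mM final as the reducing agent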
p97 inhibitor = inhibitors of human p97 ATPase. P55072. recombinant p97 ATPase, Kinase-Glo ATP luminescence, 3 h. inhibition, % at 8 µM. hit rate 0.42% among 220,000. AID 1481; in the data active = inhibition above about 15%;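 also: 0% = DMSO vehicle and 100% = wells lacking enzyme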
S1P3 antag = blocks the human S1P3 receptor; Q99500; CHO S1P3 NFAT-BLA reporter, FRET fluorescence, antagonist mode; inhibition, % at 4.98 µM; hit rate 0.27% among 170,000;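 active = inhibition above the plate cutoff, the mean inhibition of test wells on that plate plus 3 SD, cut at about 28% in these data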;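 also: cells challenged with S1P at its EC80 of 0.8 µM; blue over green emission ratio from cleaved BLA substrate after 4 h stimulation; 0% = S1P-stimulated wells and 100% = unstimulated DMSO-only wells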
S1P4 ag = agonists of human S1P4 receptor; O95977; S1P4-expressing cell line, agonist reporter assay; activation, % at 4.98 µM; hit rate 0.35% among 220,000; in the data active = activation above about 11%;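 also: 0% = DMSO vehicle and 100% = reference agonist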
SUMO HTRF inh = inhibitors of human SUMOylation (UBC9); P63279; HTRF SUMOylation assay, SAE1/SAE2 + UBC9, in vitro; inhibition, % at 35 µM; hit rate 0.36% among 290,000; in the data active = inhibition above about 50%, passing the limit was not always enough; inconclusive = no clear call, values can overlap the other calls
Target sequence (P63279 whole entry, looked up): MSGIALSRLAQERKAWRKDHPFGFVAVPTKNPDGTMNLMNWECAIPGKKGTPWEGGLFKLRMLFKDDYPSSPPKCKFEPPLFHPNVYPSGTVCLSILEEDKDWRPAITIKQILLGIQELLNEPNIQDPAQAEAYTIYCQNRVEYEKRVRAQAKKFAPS
p97 confirm = confirmation of human p97 ATPase inhibitors | shares compounds with p97 inhibitor | inhibition, % at 8 µM | recombinant p97 ATPase, Kinase-Glo ATP luminescence | AID 1517 | hit rate 44% among 760;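 active = percent inhibition of p97 ATPase above a set limit, the primary screen's mean plus 3 SD, cut at about 15% in these data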;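 also: 0% = DMSO wells and 100% = wells lacking p97 protein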
Starred values were filed as active, the others as inactive; ? = inconclusive; / = not tested or not shown. Hits are enriched below; roughly 1.1% of the tested compounds scored in any of these assays.

SMILES	S1P4 antag	DTT redox prof	p97 inhibitor	S1P3 antag	S1P4 ag	SUMO HTRF inh	p97 confirm
CN(C)c1ccc(/C=C(\C#N)C(=O)Nc2nc3c(s2)CCN(Cc2ccccc2)C3)cc1	-11.2	3.5	-4.0	/	1.8	30.6	/
COc1ccc(C(=O)NC2CC2)cc1OC1CCN(Cc2ccc(NC(C)=O)cc2)CC1	/	/	/	/	/	9.5	/
FC(F)(F)c1nnc2c(Sc3ccccn3)nc3ccccc3n12	6.8	-3.5	18.7*	/	1.6	12.7	6.3
COc1ccc(/C(N)=C/C(=O)C(C)(C)C)cc1	17.8	2.4	34.4*	6.6	-0.3	22.8	-1.9
COc1ccc(-n2c(N)c(C(=O)NCc3ccco3)c3nc4ccccc4nc32)cc1	-18.1	-3.2	-2.3	/	0.7	29.3	/
O=C(Nc1ccccc1Cl)C1C(c2ccccc2)C1(Cl)Cl (configuration not stated)	/	/	/	/	/	4.4	/
CN(C)CCNC(=O)CCn1nc(-c2ccc(Cl)cc2)ccc1=O	/	/	/	/	/	25.5	/
COC(=O)c1nn(-c2ccc(OC)cc2)ccc1=O	/	/	/	/	/	38.5	/
O=c1cc2c(=O)oc3cc(O)c(O)oc3c2c(O)c1O	-1.7	/	26.0*	6.7	0.1	88.7	22.6*
CO[C@H]1C=CO[C@@]2(C)Oc3c(C)c(O)c4c(O)c(c(C=NN5CCN(C)CC5)c(O)c4c3C2=O)NC(=O)C(C)=CC=C[C@H](C)[C@H](O)[C@@H](C)[C@@H](O)[C@@H](C)[C@H](OC(C)=O)[C@@H]1C	-13.7	0.6	5.7	-4.3	-0.4	27.6	/
CC1=Nc2ccccc2/C1=C/c1sc(=N)n(-c2nccs2)c1O	6.3	-4.1	29.2*	/	-1.8	-75.9	35.7*
O=C(Cc1ccccc1)NC1(O)C(=O)c2ccccc2C1=O	-6.0	/	15.7*	5.2	-3.0	35.2	15.2*
Cc1ccc(S(=O)(=O)NNC(=O)c2cc(C)cs2)cc1	-11.9	/	4.4	0.1	0.1	7.0	/
O=C1NC(=S)S/C1=C\C=C\c1ccc([N+](=O)[O-])o1	-2.3	/	45.3*	9.1	0.1	86.4*	18.3*
Nc1c(C(=O)NCc2ccc3c(c2)OCO3)c2nc3ccccc3nc2n1CCCN1CCOCC1	2.0	-1.9	-7.7	-38.8	7.8	32.3	/
Cc1ccc(-c2nc(Nc3ccc(N4CCOCC4)cc3)c3ccccc3n2)cc1	12.1	/	15.1*	9.4	0.3	14.9	11.5
Cc1ccc(C)c(S(=O)(=O)/N=C2\C=C(NS(=O)(=O)c3ccccc3)C(=O)c3ccccc32)c1	/	/	/	/	/	48.3	/
O=C(N/N=C\c1ccc(COc2ccc([N+](=O)[O-])cc2)o1)c1cccc(Cl)c1	-25.3	0.4	4.8	/	-1.2	-11.1	/
Cn1c(=NC(=O)c2ccco2)sc2ccccc21	-8.0	-0.2	-1.2	5.8	0.5	13.9	/
NS(=O)(=O)c1ccc(Nc2nc(-c3ccc(O)cc3O)cs2)cc1	-9.5	-0.4	26.6*	/	1.0	19.5	50.5*
CN1/C(=C\C(=O)c2cccnc2)C(C)(C)c2ccccc21	-10.4	0.1	1.1	2.5	0.1	-6.7	/
COc1ccc(/C=N/NC(=O)Cn2ccnc2C)cc1OC	-9.6	/	17.7*	-2.0	0.9	5.9	5.4
O=[N+]([O-])c1ccc(C(O)C(CO)NC(=S)Nc2ccccc2)cc1 (configuration not stated)	5.5	/	15.7*	8.3	-0.4	25.2	9.0
O=C(O[C@@H]1OC2COC(=O)c3cc(O)c(O)c(O)c3-c3c(cc(O)c(O)c3O)C(=O)O[C@@H]([C@H]1O)[C@@H]2O)c1cc(O)c(O)c(O)c1	13.2	-0.8	38.3*	-5.2	0.7	88.6*	60.4*
O=C1c2ccc([N+](=O)[O-])cc2NC(c2ccco2)N1/N=C/c1ccco1 (configuration not stated)	5.5	/	15.9*	-2.6	0.7	18.3	7.8
SMILES	S1P4 antag	DTT redox prof	p97 inhibitor	S1P3 antag	S1P4 ag	SUMO HTRF inh	p97 confirm
Cc1nn2c(c1-c1ccccc1)NC1=C(C(=O)CCC1)C2c1ccccc1 (configuration not stated)	-15.0	2.3	-0.1	/	-1.2	38.4	/
CC(=O)N(CN1C(=O)c2ccccc2C1=O)c1cccc(C)c1	-5.7	1.5	2.8	-27.4	1.0	21.6	/
Cc1ccc(S(=O)c2ccc(NC(=O)C3CC3)cc2C#N)cc1 (configuration not stated)	-4.4	11.0	16.9*	0.1	-0.2	1.9	3.5
CC1=NN(c2ccc(C)c(C)c2)C(=O)/C1=C/c1ccc2c(c1)n(C)c(=O)n2C	2.5	0.7	24.9*	-5.6	0.6	85.4*	-0.6
O=C(NCc1cccs1)C(=O)c1cn(CC(=O)N2CCOCC2)c2ccccc12	1.6	0.0	0.1	-23.9	-0.7	-1.9	/
Cc1ccc(-c2c(NCCc3ccccc3)c(=O)c2=O)cc1	/	/	/	/	/	8.9	/
C#CCOCCOCCOCCNc1nc(N2CCN(C(=O)[C@H](Cc3cc4ccccc4[nH]3)n3cc([C@@H](N)C(C)CC)nn3)CC2)nc(N2CCN(C(=O)[C@H](Cc3cc4ccccc4[nH]3)n3cc([C@@H](N)Cc4ccc(O)cc4)nn3)CC2)n1 (some centres not stated)	-16.3	0.1	17.4*	-2.0	-1.1	-31.4	26.2*
C#CCOCCOCCOCCNc1nc(N2CCN(C(=O)[C@H](Cc3ccc(O)cc3)n3cc([C@@H](N)C(C)CC)nn3)CC2)nc(N2CCN(C(=O)[C@H](Cc3cc4ccccc4[nH]3)n3cc([C@@H](N)C(C)CC)nn3)CC2)n1 (some centres not stated)	0.9	0.5	25.4*	5.9	-2.4	-15.3	13.2
C#CCOCCOCCOCCNc1nc(N2CCN(C(=O)[C@H](Cc3cc4ccccc4[nH]3)n3cc([C@@H](N)CC(C)C)nn3)CC2)nc(N2CCN(C(=O)[C@H](Cc3cc4ccccc4[nH]3)n3cc([C@@H](N)CC(C)C)nn3)CC2)n1	8.2	0.4	27.5*	-3.9	-5.3	-11.7	26.7*
Cc1ccc(S(=O)(=O)N(C)c2ccc(OCC(=O)Nc3nnc(C4CC4)s3)cc2)cc1	-7.1	-0.1	1.9	-1.2	-0.5	2.4	/
OCC#Cc1ncc(C(F)(F)F)cc1Cl	-27.4	-1.3	28.2*	8.2	-0.6	-1.1	33.0*
COc1cc(/C=C2/CC/C(=C/c3ccc(O)c(OC)c3)C2=O)ccc1O	-19.1	/	34.5*	-8.8	0.8	21.3	16.8*
CCOC(=O)c1cnc2c(C)c(C)ccc2c1NCCN1CCOCC1	/	/	/	/	/	-11.1	/
CC1=NN(c2ccc(C(=O)O)cc2)C(=O)/C1=C/c1ccc(-c2ccccc2F)o1	/	/	/	/	/	31.1	/
Cc1ccc(-c2ccc(C)c(N)c2C)c(C)c1N	-11.2	-0.5	1.4	-4.2	0.5	12.7	/
O=[N+]([O-])c1ccccc1S(=O)(=O)N1CCN(Cc2ccc3c(c2)OCO3)CC1	0.5	-0.8	5.1	-2.2	-1.2	12.0	/
COc1ccc(C2CC(=O)C(C=NCCN3CCN(C(C)=O)CC3)=C(O)C2)cc1OC (configuration not stated)	/	/	/	13.4	/	-23.0	/
NS(=O)(=O)OCc1ccc(C(F)(F)F)cc1	/	/	/	/	/	3.0	/
COc1cc(/C=C2/SC(=Nc3ccc(O)cc3)NC2=O)ccc1O	1.2	/	25.2*	1.5	0.8	16.7	31.3*
CCOc1ccc(-c2noc(CCC(=O)NC3CCCCC3)n2)cc1OC	/	/	/	/	/	12.0	/
